According to PubChem BioAssay AID1159580 (chemical genetic matrix, 2015):
Where “and” joins values, the source holds several entries; their conditions need not be identical. Equal values may be shown once. Out of some 5,500 compounds screened, about 2,000 (36%) were called active. Another 18% or so got no clear call; they are omitted. Cut-off read from the data, not from the text of the source: active = normalized growth mostly below about 0.91 (no sharp cut-off); inconclusive = no clear call, values can overlap the other calls; inactive = mostly above about 0.92. The list shows a part of the results.

Assay: chemical genetic growth profiling, strain panel (AID 1159580);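 note: tested at 20 µM; growth read once vehicle control cultures reached saturation at 30 °C; 1 = growth at the plate median or of vehicle wells; lower values mean less growth of the strain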
Conditions: S. cerevisiae deletion strains, growth OD

Measured: normalized growth

O=c1n(CCCN2CCN(c3cccc(Cl)c3)CC2)nc2ccccn12
inactive: locus YAL013W, strain DEP1, stronger effect = lower value 0.995 | locus YAL021C, strain ccr4, stronger effect = lower value 0.939 | locus YAL026C, strain drs2, stronger effect = lower value 0.987 | locus YAL030W, strain snc1, stronger effect = lower value 0.988 | locus YAL040C, strain CLN3, stronger effect = lower value 0.987 | locus YBL061C, strain skt5, stronger effect = lower value 0.983 | locus YBR009C, strain hhf1, stronger effect = lower value 0.983 | locus YBR021W, strain FUR4, stronger effect = lower value 0.998 | locus YBR023C, strain chs3, stronger effect = lower value 0.981 | locus YBR171W, strain sec66, stronger effect = lower value 0.979 | locus YBR229C, strain ROT2, stronger effect = lower value 0.951 | locus YBR231C, strain swc5, stronger effect = lower value 0.981 | locus YBR279W, strain paf1, stronger effect = lower value 0.985 | locus YCL011C, strain gbp2, stronger effect = lower value 0.976 | locus YCL016C, strain dcc1, stronger effect = lower value 0.982 | locus YCL029C, strain bik1, stronger effect = lower value 0.987 | locus YCL061C, strain MRC1 (second series), stronger effect = lower value 0.998 | locus YCL061C, strain MRC1, stronger effect = lower value 0.984 | locus YCL069W, strain vba3, stronger effect = lower value 0.975 | locus YCR088W, strain abp1, stronger effect = lower value 0.978 | locus YDL005C, strain med2, stronger effect = lower value 0.965 | locus YDL035C, strain GPR1, stronger effect = lower value 0.984 | locus YDL040C, strain nat1, stronger effect = lower value 0.979 | locus YDL074C, strain BRE1, stronger effect = lower value 0.941 | locus YDL101C, strain DUN1, stronger effect = lower value 0.97 | locus YDL134C, strain PPH21, stronger effect = lower value 1 | locus YDL185W, strain tfp1, stronger effect = lower value 0.982 | locus YDL192W, strain arf1, stronger effect = lower value 0.986 | locus YDR001C, strain nth1, stronger effect = lower value 0.986 | locus YDR069C, strain doa4, stronger effect = lower value 0.966 | locus YDR101C, strain arx1, stronger effect = lower value 0.97 | locus YDR137W, strain rgp1, stronger effect = lower value 0.94 | locus YDR150W, strain NUM1, stronger effect = lower value 0.992 | locus YDR159W, strain sac3, stronger effect = lower value 0.956 | locus YDR162C, strain NBP2, stronger effect = lower value 0.991 | locus YDR195W, strain ref2 0.977 | locus YDR297W, strain sur2, stronger effect = lower value 0.98 | locus YDR318W, strain mcm21, stronger effect = lower value 0.998 | locus YDR334W, strain swr1, stronger effect = lower value 0.964 | locus YDR335W, strain msn5, stronger effect = lower value 0.984 | locus YDR363W, strain ESC2, stronger effect = lower value 0.998 | locus YDR388W, stronger effect = lower value 0.989 | locus YDR392W, strain spt3, stronger effect = lower value 0.95 | locus YDR502C, strain sam2, stronger effect = lower value 0.989 | locus YEL003W, strain gim4, stronger effect = lower value 0.986 | locus YEL037C, strain rad23, stronger effect = lower value 0.964 | locus YEL061C, strain CIN8 (second series), stronger effect = lower value 0.975 | locus YEL061C, strain CIN8, stronger effect = lower value 0.986 | locus YER002W, strain NOP16, stronger effect = lower value 1 | locus YER015W, strain faa2, stronger effect = lower value 0.978 | locus YER016W, strain bim1, stronger effect = lower value 0.987 | locus YER110C, stronger effect = lower value 0.984 | locus YER111C, strain swi4, stronger effect = lower value 0.971 | locus YER155C, strain BEM2 (second series), stronger effect = lower value 0.948 | locus YER155C, strain BEM2, stronger effect = lower value 0.994 | locus YER167W, strain BCK2, stronger effect = lower value 1 | locus YFR010W, strain ubp6, stronger effect = lower value 0.975 | locus YGL078C, strain dbp3, stronger effect = lower value 0.999 | locus YGL086W, strain mad1, stronger effect = lower value 0.976 | locus YGL167C, strain pmr1, stronger effect = lower value 0.976 | locus YGL173C, strain kem1, stronger effect = lower value 0.973 | locus YGL227W, strain vid30, stronger effect = lower value 0.985 | locus YGL240W, strain doc1, stronger effect = lower value 0.98 | locus YGL248W, strain PDE1, stronger effect = lower value 0.964 | locus YGL253W, strain hxk2, stronger effect = lower value 0.999 | locus YGR078C, strain PAC10, stronger effect = lower value 0.99 | locus YGR135W, strain pre9, stronger effect = lower value 1.03 | locus YGR229C, strain SMI1, stronger effect = lower value 1.01 | locus YGR252W, strain gcn5, stronger effect = lower value 0.993 | locus YHR013C, strain ard1, stronger effect = lower value 0.854 | locus YHR027C, strain rpn1, stronger effect = lower value 0.978 | locus YHR030C, strain SLT2, stronger effect = lower value 1 and 0.995 | locus YHR079C, strain IRE1 (second series), stronger effect = lower value 0.998 | locus YHR079C, strain IRE1, stronger effect = lower value 1 | locus YHR094C, strain hxt1, stronger effect = lower value 0.99 | locus YHR129C, strain ARP1, stronger effect = lower value 0.994 | locus YHR142W, strain chs7, stronger effect = lower value 0.985 | locus YHR200W, strain rpn10, stronger effect = lower value 0.997 | locus YIL066C, strain RNR3, stronger effect = lower value 0.955 | locus YIL073C, strain SPO22, stronger effect = lower value 1.13 | locus YIL125W, strain kgd1, stronger effect = lower value 0.988 | locus YIR030C, strain dcg1, stronger effect = lower value 0.987 | locus YJL092W, strain hpr5, stronger effect = lower value 0.97 | locus YJL095W, strain BCK1 (second series), stronger effect = lower value 0.987 | locus YJL095W, strain BCK1, stronger effect = lower value 0.898 and 1 | locus YJL115W, strain asf1, stronger effect = lower value 0.978 | locus YJL129C, strain trk1, stronger effect = lower value 0.946 | locus YJL134W, strain LCB3, stronger effect = lower value 0.992 | locus YJL154C, strain vps35, stronger effect = lower value 0.975 | locus YJL164C, strain tpk1, stronger effect = lower value 0.984 | locus YJL166W, strain qcr8, stronger effect = lower value 0.969 | locus YJL168C, strain set2, stronger effect = lower value 0.993 | locus YJL187C, strain SWE1 (second series), stronger effect = lower value 0.932 | locus YJL187C, strain SWE1, stronger effect = lower value 0.979 | locus YJR043C, strain POL32, stronger effect = lower value 0.936
